Source: PubChem
SKKanGAS inh – inhibitors of SKKanGAS S. pyogenes growth in kanamycin (SK-promoter or general growth effect); BacTiter-Glo, 6 h; inhibition, % at 7.5 µM; 300,000 compounds, 1.3% hits;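 active = mean replicate score, as percent of positive control median, at least 50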;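 note: strain carries kanamycin resistance gene driven by streptokinase promoter and grows in 40 µg/ml kanamycin; loss of luminescence reflects streptokinase promoter inhibition or plain growth inhibition; 0% = median of DMSO wells and 100% = positive control at its reference dose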
TIM10 inh – TIM10 yeast growth inhibition; S. cerevisiae TIM10 strain growth, BacTiter-Glo luminescence, 24 h; inhibition, % at 10 µM; 330,000 compounds, 1.4% hits; AID 463195;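 active = inhibition of 40% or more at the single tested concentration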;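 note: wild-type TIM10 isogenic control strain grown at permissive 25 °C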
NALP3 yeast inh – blocks the NALP3 inflammasome reconstituted in yeast; Yeast reconstituted NLRP3/ASC/caspase-1, beta-gal luminescence, 24 h; 330,000 compounds, 0.39% hits; inhibition, % at 10 µM;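 active = inhibition of 50% or more; inactive = inhibition below 50%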;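 note: plate controls were induced DMSO wells for no effect and uninduced yeast grown without galactose for full effect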
NALP1 inh – inhibitors of NALP1 inflammasome in yeast; 280,000 compounds, 0.61% hits; inhibition, % at 10 µM; S. cerevisiae NALP1/ASC/caspase-1 growth, X-gal OD620, 72 h; in the data active = inhibition mostly above about 24%, no sharp cut-off; inactive = mostly below about 32%
tim10-1 inh – inhibits growth of tim10-1 mutant yeast | 330,000 compounds, 2.2% hits | S. cerevisiae tim10-1 ts strain growth, BacTiter-Glo, 24 h | inhibition, % at 20 µM;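 active = inhibition of at least 40%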;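 note: mutant grown at 25 °C; 0% = DMSO wells with yeast and 100% = wells holding no yeast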
tim23-1 inh – growth inhibitors of tim23-1 mutant yeast. 330,000 compounds, 1.3% hits. inhibition, % at 20 µM. S. cerevisiae tim23-1 growth, BacTiter-Glo luminescence, 24 h;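 active = growth inhibition of the mutant yeast at or above 50%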;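 note: temperature-sensitive mutant grown at 25 °C; plate controls were DMSO-treated mutant yeast for no effect and medium wells lacking yeast for full effect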
tim10-1 confirm – confirmation of tim10-1 mutant yeast growth inhibitors. AID 463213. inhibition, % at 20 µM. shares compounds with tim10-1 inh. S. cerevisiae tim10-1 ts strain growth, BacTiter-Glo, 24 h. 7,400 compounds, 56% hits;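 active = inhibition of yeast growth at or above a set limit in either of two repeat tests at 20 µM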;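 note: tim10-1 mutant grown at permissive 25 °C to find synthetic lethal compounds; 0% = DMSO yeast wells and 100% = medium wells without yeast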
* = called active by the depositor; · = no result given. Shown are actives, neighbours in structure and some others; about 4.9% of the full set was active somewhere.

SMILES	SKKanGAS inh	TIM10 inh	NALP3 yeast inh	NALP1 inh	tim10-1 inh	tim23-1 inh	tim10-1 confirm
O=C1C2Sc3[nH]c(=O)sc3C(c3ccccc3)C2C(=O)N1c1ccc(Cl)cc1 (stereo not given)	·	39.2	10.6	5.6	42.1*	39.9	28.9
CN(C)S(=O)(=O)N1CCC(Oc2ccc(C(=O)NC3Cc4ccccc4C3)cc2)CC1	0.9	19.4	3.2	1.4	44.3*	29.2	25.9
O=C(c1ccc(-c2ccccc2)cc1)N1CCN(c2ncccn2)CC1	·	29.6	31.5	32.4	43.1*	30.6	24.9
O=C(Nc1ccccc1)c1cc([N+](=O)[O-])ccc1N1CCCCC1	·	0.4	22.3	·	14.7	36.9	·
CCCn1c(N)c(C(=O)COC(=O)/C=C/c2ccc(OC(F)F)c(OC)c2)c(=O)[nH]c1=O	·	-5.2	8.2	·	7.5	7.6	·
CCCN(CCC)C(=O)c1cc(-c2ccc3c(c2)OCO3)nc2ccccc12	0.4	23.6	2.1	13.9	45.1*	42.1	11.2
COc1ccc(OC)c(S(=O)(=O)NCC(c2ccco2)S(=O)(=O)c2ccccc2)c1 (stereo not given)	-6.0	3.4	-11.8	·	43.4*	11.0	37.7*
O=C(NCc1ccccn1)c1nc(Cn2ccc([N+](=O)[O-])n2)no1	3.1	17.4	17.5	-5.8	11.3	16.2	·
Cc1ccc(N2CC(C(=O)N3CCC(C(=O)NCCCOC(C)C)CC3)CC2=O)cc1 (stereo not given)	-1.0	-6.5	9.0	0.3	4.0	-4.1	·
O=C(O)c1cc(S(=O)(=O)N2CCCCC2)ccc1N1CCCCC1	·	-6.6	-3.9	·	-2.2	3.9	·
COc1ccc2cc3cc(C(=O)N4CCCC(C)C4)oc3nc2c1 (stereo not given)	-5.6	21.7	14.8	7.3	44.8*	44.1	13.0
O=C1/C(=C/c2ccccc2Cl)SC(=S)N1CCC(=O)N1CCCCC1CCO (stereo not given)	11.4	29.0	11.1	16.1	46.4*	48.8	28.5
Cc1ccc(-n2ncc3c(NCc4cccnc4)ncnc32)cc1C	-9.9	23.9	17.4	28.2	43.4*	11.3	-10.2
COc1cccc(NC(=O)Cc2csc(NC(=O)Nc3ccccc3OC)n2)c1	-10.1	-8.0	18.3	·	4.0	18.6	·
S=C(N/N=C/c1cccc2ccccc12)Nc1cccc(Cl)c1	-11.6	-2.4	26.2	-3.7	43.1*	27.0	36.9*
COc1ccc(NC(=O)CC(C)CC(=O)NCc2ccc(F)cc2)c(OC)c1 (stereo not given)	-5.2	0.3	22.0	-0.8	-7.4	4.6	·
Cc1ccccc1OCC(=O)NCCCNC(=O)c1ccncc1	4.9	-15.7	0.0	1.7	-11.3	-0.4	·
O=C1[C@@H]2[C@@H]3C[C@@H]([C@H]4ON=C(c5ccc(Cl)cc5Cl)[C@@H]34)[C@@H]2C(=O)N1C1CCCCC1	0.6	13.5	1.1	31.9	52.0*	41.1	33.6*
CSc1ccc(S(=O)(=O)NCc2ccc(C)cc2)cc1	-2.6	35.1	9.9	48.1	44.3*	45.1	37.0*
CC1CCC/C(=N\NC(=S)NCc2ccccc2)C1 (stereo not given)	1.2	28.1	13.4	-6.3	40.8*	34.7	31.6*
Cc1ccccc1CC1(CO)CCCN(C(=O)c2cc(Cl)ccc2F)C1 (stereo not given)	29.9	-5.1	6.7	-4.0	41.9*	29.8	31.9*
CC1=CC(C)(C)N2C(=O)C3(SCC(=O)N3c3ccc(O)cc3)c3cc(C)cc1c32 (stereo not given)	10.8	22.7	8.5	12.4	42.7*	27.3	19.8
CCN(CC)C(=O)C1CCN(S(=O)(=O)c2c(C)noc2/C=C/c2cccc(C)c2)CC1	5.0	15.7	-13.3	12.4	41.2*	33.6	9.7
COc1ccc(C(=O)n2cc(C(=O)c3cc(C)ccc3O)cn2)cc1	2.2	24.9	10.5	27.1	19.4	40.5	·
O=C(Nc1ccccc1Oc1ccccc1)c1ccc(Br)o1	-0.4	3.3	-21.4	34.1	12.6	-18.6	·
SMILES	SKKanGAS inh	TIM10 inh	NALP3 yeast inh	NALP1 inh	tim10-1 inh	tim23-1 inh	tim10-1 confirm
O=C(c1ccc2c(c1)OCO2)N1CCC2(CC1)Oc1ccc(F)cc1C(=O)C21CC(c2ccccc2)=NO1 (stereo not given)	15.8	-11.9	-4.8	7.3	41.8*	-1.6	34.5*
CC1(NC(=O)Cc2c(Cl)cccc2Cl)CCS(=O)(=O)C1 (stereo not given)	·	7.2	19.6	·	-15.3	-9.3	·
CCCCNc1ncnc2c1cnn2Cc1ccc(Cl)cc1	-3.2	8.6	36.7	17.3	40.0*	23.0	11.2
Cc1ccc2[nH]c3c(c2c1)CN(C(=O)CN1CCN(C(=O)c2ccco2)CC1)CC3	-8.2	-10.6	15.3	1.6	-28.7	12.6	·
Cc1cc(NC(=O)CSc2nnnn2-c2ccc(C)c(Cl)c2)no1	-2.3	-11.6	-0.6	-2.4	-3.5	-5.3	·
COc1ccc(-n2nc(C(=O)Nc3ccc(OC)c(OC)c3)c3c4ccccc4n(C)c3c2=O)cc1	9.7	17.4	-4.8	12.1	41.1*	5.1	-1.2
Nc1ncnc2c1ncn2[C@@H]1O[C@H](CNC(=O)[C@@H]2CCCN2S(=O)(=O)c2ccc(F)cc2)[C@@H](O)[C@H]1O	·	-0.3	·	·	0.1	31.0	·
COCCNc1ncnc2c1cnn2Cc1ccc(Cl)cc1	-4.6	10.7	0.6	-2.9	9.8	15.8	·
Cc1cc(N/N=C/c2ccc(O)cc2O)nc(-c2ccccc2O)n1	13.7	·	·	-3.5	·	·	·
COC(=O)C1=C(C)NC(=O)/C1=C\c1ccc2c(c1)OCO2	-2.5	25.8	22.6	2.5	42.4*	31.4	26.5
CC(C)c1ccc(S(=O)(=O)N2CCN(C(=O)CCNC(=O)Nc3ccccc3)CC2)cc1	·	12.2	13.9	·	17.7	21.0	·
COc1cc(/C=C2\SC(=S)N(NC(=O)c3ccccc3O)C2=O)ccc1O	13.6	31.0	16.6	3.9	44.0*	33.9	32.4*
Cc1ccc(S(=O)(=O)N(C(=O)c2ccncc2)c2ccc(OC(=O)c3ccncc3)c3ccccc23)c(C)c1	4.1	19.4	5.7	5.8	48.0*	45.7	32.4*
O=C(O)c1ccc(/C=N/N2CCN(Cc3ccccc3)CC2)cc1	0.9	-9.2	9.8	15.7	-8.5	1.4	·
Cc1ccc(N=C2C(=O)Nc3ccc(C)c(Br)c32)cc1	-1.9	15.8	5.4	29.3	41.4*	32.5	29.9*
COc1ccccc1Nc1nc(NCCCCO)nc(N2CCCC2)n1	-3.6	25.3	13.2	·	23.8	37.1	·
Cc1ccnc(NC(=O)c2ccccc2NC(=O)c2ccccc2)c1	-0.6	11.7	29.2	5.0	50.0*	40.8	33.0*
OC1CCN(c2ncnc3c2nnn3Cc2c(F)cccc2Cl)CC1	14.6	14.6	-8.3	3.2	42.7*	17.4	25.6
Cc1cc(OCCSc2nnc(-c3cccs3)n2C)ccc1Cl	-14.3	38.5	-0.1	8.8	26.5	43.7	·
Cc1ccc2[nH]c3c(c2c1)CN(C(=O)CN1c2ccc(F)cc2CCC1C)CC3 (stereo not given)	5.2	29.0	23.6	2.6	42.7*	41.0	37.6*
O=C(NN=Cc1ccc(N2CCOCC2)s1)c1ccc([N+](=O)[O-])cc1	·	-11.9	23.2	·	9.0	-11.2	·
